# Reference: PubChem BioAssay (NCI)
# About 83,000 compounds went through this panel and 20% of them were active in at least one assay; those are over-represented in the sample as a whole.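 Values shown are percent growth following 48 h exposure of cells in 96-well plates to a single concentration of compound; below 10 was considered active.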 Calls of active or inactive are those of the source.
# Tested on: HL-60(TB) leukemia
# Assay: NCI-60 one-dose screen, 48 h (100 = growth as untreated, 0 = no growth, -100 = all killed)
# Conditions: 10 µM unless noted
row,Compound,growth
1,CC(C)(C)c1cc(C=Nc2cccc(C(F)(F)F)c2)c(O)c(C(C)(C)C)c1,90.1% (inactive)
2,Clc1ccc(Nc2ccnc(N3CCN(c4ccnc5cc(Cl)ccc45)CC3)n2)cc1,72.1% (inactive)
3,CCCCOc1nc2ccc(Cl)cc2cc1/C=C/C(=O)/C=C1/CC(c2cc3cc(Cl)ccc3nc2OCCCC)Nc2ccccc2N1 (stereo not given),101% (inactive)
4,COc1nccc2c(Sc3ccccc3)nc(N)nc12,97.6% (inactive)
5,CC(C)(C)OC(=O)N1CCC(O)[C@@H](O[Si](c2ccccc2)(c2ccccc2)C(C)(C)C)[C@H]1/C=C/c1ccccc1 (stereo not given in full),55.9% (inactive)
6,CC1CCN(CCCCCOc2ccc3oc4ccccc4c(=O)c3c2)CC1,44.6% (inactive)
7,CNC(=O)c1cc(Oc2ccc3nc(NC(=O)Nc4ccc(CN5CCOCC5)c(C(F)(F)F)c4)sc3c2)ccn1,17.1% (inactive)
8,COc1ccc(C2Nc3c(c(C(C)(C)C)nn3-c3ccccc3)C(=O)CS2)cc1 (stereo not given),129% (inactive)
9,Cc1ccc(C(=O)CC(=O)C(F)(F)C(F)(F)C(F)(F)F)s1,101% (inactive)
10,CC1(C)NCCC[C@]2(C)[C@H]3C=CC4=C5C[C@](C)(CO)CC[C@]5(C)CC[C@@]4(C)[C@]3(C)CC[C@@H]12,-52.8% [100 µM] (active)
11,CC(C)(C)NC/C(=C\c1ccccc1)C(=O)c1ccccc1,1.97% (active)
12,Cc1cc(N2CCCC2)nc(NC2CCCC(Nc3ccnc4cc(Cl)ccc34)C2)n1 (stereo not given),-68.5% (active)
13,C#Cc1cc2c(N)c(C(=O)c3cc(OC)c(OC)c(OC)c3)[nH]c2cc1OC,-6.26% (active)
14,CCN(CC)CCNC(=O)c1c(C)[nH]c(/C=C2\C(=O)Nc3ccc(F)cc32)c1C,-23% (active)
15,O=C(NCCNc1nccc(-c2c(-c3cccc(F)c3)nc3sccn23)n1)c1ccc(Cl)cc1,99.1% (inactive)
16,C#CCN1C(=O)/C(=c2\sc3n(c2=O)C2C(NN=3)N(CC)C(=O)N2CC)c2ccccc21 (stereo not given),-29.4% (active)
17,Nc1n[nH]c2ccc([C@@H]3Nc4c(F)cc5[nH]ncc5c4[C@H]4C5CCC(C5)[C@@H]34)cc12 (stereo not given in full),1.76% (active)
18,Fc1ccc(-c2nc(Nc3ccc(-c4nc5ccccc5[nH]4)cc3)nc(N3CCOCC3)n2)cc1,-81.4% (active)
19,O=C(Nc1nc2ccc(C(=O)N3CCN(/C=C/c4ccccc4)CC3)cc2s1)c1ccc(NCCc2ccccc2)c([N+](=O)[O-])c1,80.5% (inactive)
20,N/C(=N/N=C/c1ccccc1)N/N=C\c1ccccc1,44.2% (inactive)

row,Compound,growth
1,O=c1c2cccc3c(Nc4ccc(Br)cn4)ccc(c32)c2nc3ccccc3n12,128% (inactive)
2,CCOC(=O)n1cnc2c(Cl)ncnc21,106% (inactive)
3,Clc1cccc(Cl)c1C(Nc1nc2ccccc2s1)Nc1nc2ccccc2s1,105% (inactive)
4,C/C=C(/C)C(=O)OC1C=C(CO)C(=O)C(OC(=O)C2(C)OC2C)C1C(C)C (stereo not given),-24.9% (active)
5,COc1cc(/C=C/C(=O)/C=C(/C=C/c2ccc(OC(C)=O)c(OC)c2)OB(F)F)ccc1OC(C)=O,4.04% (active)
6,Fc1ccc(CNc2c3ccccc3nc3ccccc23)cc1,21.3% (inactive)
7,CCOC(=O)c1c(C)oc2ncnc(Nc3ccc(NC(=O)Nc4ccc(CC)cc4)cc3)c12,103% (inactive)
8,CC(=O)OCC1CCCO1 (stereo not given),84.7% (inactive)
9,COc1ccc(C(=O)c2cc(OC)c(OC)c(OC)c2)cc1OC(=O)CCl,-34.4% (active)
10,COc1cc(Nc2cn[nH]c2-c2ccc(Cl)cc2)cc(OC)c1OC,14.6% (inactive)
11,Cc1oc(-c2ccc(Cl)cc2)nc1C1=NN(C(=O)c2ccncc2)C(c2ccccc2)C1 (stereo not given),97.7% (inactive)
12,COc1cc(C(=O)/C=C/c2cccnc2Nc2ccc(Cl)cc2)cc(OC)c1OC,-27.2% (active)
13,COc1ccc(C(=O)C/C(=C\c2ccc(Cl)cc2)C(=O)NCc2ccccc2)cc1,73.8% (inactive)
14,CNC(=O)CCN1CCN(CC/C=C2\c3ccccc3Sc3ccc(Cl)cc32)CC1,50.2% (inactive)
15,COc1ccc(-c2oc3cc(O)c(OC)c(O)c3c(=O)c2OC)cc1O,-8.34% (active)
16,COc1cccc(-c2cc(-c3cc4ccccc4oc3=O)nc(N)n2)c1,101% (inactive)
17,Cc1ccc(-c2n[nH]c(=O)c3noc(-c4ccc(C)cc4)c23)cc1,6.11% (active)
18,O=C(Nc1cccc([N+](=O)[O-])c1)c1cc2ccccc2cc1O,-54.1% (active)
19,CC(=O)Nc1ccc2nc3ccc(NC(C)=O)cc3[n+](-c3ccccc3)c2c1,4% (active)
20,CCCCCCCCCCCC(=O)NCCC[N+](C)(C)CC(=O)[O-],101% (inactive)
